# Source: PubChem (National Center for Advancing Translational Sciences (NCATS))
# IL-2 act – activators of IL-2 | actives 0.065% (n = 360,000) | IL-2 activation reporter assay, cell-based qHTS; stimulated with anti-CD3/CD4/CD28 beads; in transgenic mouse T cells | activation, % (series mostly up to about 46 µM); in the data active = activation above about 50%; inconclusive = mostly about 30% to 49%; note: 0% is about no effect
#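 EGFP and DsRed fluorescence is measured by plate cytometry in unstimulated transgenic mouse T cells exposed to compound for 60 minutes, then stimulated 18 hours at 37 degrees C with anti-CD3/anti-CD4 beads plus anti-CD28.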
# BRCA1 expr up – BRCA1 expression activation. MCF7-BRCA1-FFLuc reporter, luminescence, 48 h; response scale: scaled: vehicle 0%, 10 µM genistein 100%. Potency, µM (highest dose often 46.1 µM), without a hit: at the highest dose activation, most hits filed as activators. actives 1.1% (n = 380,000). AID 624202; note: potency is the fitted concentration of half-maximal effect; nearly all actives have a fitted effect of over 80% in size
#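 Using MCF7 cells harboring a BRCA1 firefly luciferase reporter, plated 2 h before compound pinning, the screen measured luminescence after 48 h incubation. Responses were normalized to DMSO and 10 microM genistein, then fitted for concentration-effect.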
# gsp ag – gsp mutant agonism; gsp mutant cells, cAMP HTRF, 30 min; Potency, µM (doses to about 76.9 µM), inactives show top-dose activation (cAMP increase), most hits filed as activators; actives 0.13% (n = 340,000); active = well fitted activation curve with a large enough effect; inconclusive = small, poorly fitted or top-dose-only effect, or another doubt; inactive = no such curve, though single readings can be large or run the other way; cell line not stated here;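 note: phosphodiesterase inhibitor Ro 20-1724 added with compounds to block cAMP breakdown; potency is the fitted concentration of half-maximal effect; nearly all actives have a fitted effect of over 60% in size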
#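 Cells in DMEM/10% FBS with G418 were pretreated with compounds in DMSO plus […] (300 uM stock) for 30 min at 37C. cAMP was measured by HTRF (cAMP-d2 plus anti-cAMP antibody-K) after 30 min at room temperature.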
# gsp antagonist – antagonizes gsp, the McCune-Albright syndrome mutation. gsp-mutant cells, cAMP HTRF, 30 min. Potency, µM (doses to about 76.9 µM), without a hit: at the top dose activity change, negative = inhibition, most hits filed as inhibitors. actives 0.4% (n = 340,000). AID 624288; calls by dose curve; cell line not stated here;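 note: intracellular cAMP measured with PDE inhibitor Ro 20-1724 present during compound exposure; potency is the fitted concentration of half-maximal effect; % is set by controls: 0 for no effect and ±100 for the full control effect; nearly all actives have a fitted effect of over 65% in size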
#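 Cells in G418 medium, seeded 16-24 h, 37C; buffer exchange to DPBS + 1 mM CaCl2, 0.5 mM MgCl2, 0.05% BSA; cpds in DMSO + […] (300 uM stock), 30 min 37C; HTRF cAMP detection.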
# mIDH1 inhibitor – blocks human mutant IDH1 R132H enzyme; Potency, µM (doses to about 76.6 µM), without a hit: at the highest dose activity change, negative = inhibition, hits mostly inhibitors; actives 0.093% (n = 390,000); O75874; IDH1-R132H enzyme, NADPH consumption, diaphorase/resazurin fluorescence; note: potency is the fitted concentration of half-maximal effect; % is set by controls: 0 for no effect and ±100 for the full control effect; nearly all actives have a fitted effect of over 65% in size
# Target sequence (O75874 whole entry R132H, stated change not applied): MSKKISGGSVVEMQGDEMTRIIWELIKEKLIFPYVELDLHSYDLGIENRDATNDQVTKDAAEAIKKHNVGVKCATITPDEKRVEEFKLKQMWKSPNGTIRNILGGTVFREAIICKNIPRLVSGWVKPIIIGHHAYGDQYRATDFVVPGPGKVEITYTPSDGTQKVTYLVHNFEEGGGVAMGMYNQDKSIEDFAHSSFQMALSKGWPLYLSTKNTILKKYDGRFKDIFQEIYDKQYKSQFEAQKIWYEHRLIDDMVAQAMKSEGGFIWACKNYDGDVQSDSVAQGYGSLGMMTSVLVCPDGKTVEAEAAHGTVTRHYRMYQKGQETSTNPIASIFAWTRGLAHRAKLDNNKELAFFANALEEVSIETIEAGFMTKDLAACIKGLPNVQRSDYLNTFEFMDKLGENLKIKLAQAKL
#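 IDH1-R132H (0.5 ug/mL dispensed) in pH 7.5 Tris buffer was preincubated 30 min with compound, then given a substrate mix of 0.016 mM NADPH and 2 mM alpha-KG for 80 min at room temperature; remaining NADPH was read by diaphorase/resazurin fluorescence.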
# Starred values were filed as active, the others as inactive; u = inconclusive; x = no result shown; [ ] = another dose, or the depositor's remark. Compounds with a hit are over-represented: about 1.5% of the library has one in this group of screens. Unless noted, calls come from the whole dose curve; as a rule, active = well fitted curve in the direction sought with a large enough effect; inconclusive = small, poorly fitted or top-dose-only effect, or another doubt; inactive = no such curve, though single readings can be large; an effect the other way counts as inactive or inconclusive.
SMILES,IL-2 act,BRCA1 expr up,gsp ag,gsp antagonist,mIDH1 inhibitor
O=C(C1CCC(Cn2c(=O)c3sccc3n(Cc3ccccc3F)c2=O)CC1)N1CCOCC1 (configuration not stated),x,x,x,x,0%
O=C(c1coc2ccc(O)cc12)C1CC1,0,53%,-13%,10%,8%
CN(C)/N=C/c1ccc(OS(=O)(=O)c2ccccc2)cc1,0,10µM*,-13%[15.4 µM],x,8%
O=C(CSc1nnc2sc3ccccc3n12)c1ccco1,2,13µM*,2%,3%,-1%
COc1ccc(-c2csc(-c3cccnc3)n2)cc1C,0,13µM*,10%,-3%,4%
COc1ccc(NC(=O)c2cccc(Oc3ccccc3)c2)cn1,-5,-3%,2%[15.4 µM],-7%,6%
O=C(Nc1ccc(Br)c2cccnc12)c1cccc2ccccc12,x,-20%,x,x,1%
COc1ccc(CN(Cc2ccccc2)C(C)=O)cc1COc1ccc(NC(C)=O)cc1,x,0%,x,x,x
O=C(NCC1CC1)c1cccc2c(-c3ccc(F)c(F)c3)coc12,0,3.5µM*,x,x,x
CN1CCN(c2ccccc2NC(=O)c2ccc(-c3ccccc3)cc2)CC1,-1,-32%,12%,50µM*,8%
COc1ccc(CNC(=O)Cc2c(C)c3c(cc(C)c4c(C)c(C)oc43)oc2=O)cc1,x,x,x,x,2%
CC1(C)OC(=O)C2(Cc3cc([N+](=O)[O-])ccc3N3CCCCCC32)C(=O)O1 (configuration not stated),x,1%,x,x,x
COCCCn1c(=N)c(C(=O)NC2CCCC2)cc2c(=O)n3cccc(C)c3nc21,x,3%,x,x,27%
COCCn1c(C)cc(C(=O)COC(=O)c2ccccc2Br)c1C,-2,-32%,-4%,-1%,3%
Cc1occc1C(=O)N/N=C/c1cccs1,2,13µM*,9%,1%,-2%
Cc1ccc(/C=C(\C#N)C(=O)NC(C)C)o1,0,31%,-2%,3%,-10%
O=C(Nc1cccc([N+](=O)[O-])c1)c1cc2ccccc2cc1O,-3,5%,-24%,14µM*,6%
Cc1cc(NC(=O)c2cc(C3CC3)on2)no1,0,6.3µM*,-23%,4%,-5%
CC(=O)c1cccc(OCc2cc(C(=O)N(C)CCc3ccccn3)no2)c1,-1,17%,-2%,-14%,-22%
O=Cc1ccc(OCc2ccc3ccccc3c2)cc1,1,4.5µM*,-5%[15.4 µM],-11%,4%
O=C(c1cccs1)N1CCC(c2ccccc2)C1 (configuration not stated),-3,3.5µM*,-1%,-8%,21%
O=C(NCC1CCCO1)c1ccc(COc2ccccc2)cc1 (configuration not stated),-3,11µM*,-8%,10%,13%
CCc1noc(C)c1C(=O)Nc1sc(C(=O)N(C)C)c(C)c1C#N,0,-14%,28%,-14%,6%
COc1cc(CNc2ccc3c(c2)ncn3C(C)C)cc(OC)c1OC,x,x,x,x,8%
O=c1c2ccccc2oc2ccc(NCCCN3CCOCC3)cc12,0,u,x,-7%,22%
SMILES,IL-2 act,BRCA1 expr up,gsp ag,gsp antagonist,mIDH1 inhibitor
Cn1c(CO)cnc1SCC(=O)c1ccc(Br)cc1,0,43%,-10%[15.4 µM],14%,7%
S=c1nc[nH]c2c1[nH]c1ccccc12,-5,-1%,13µM*,55%,5%
O=C(CSc1ccc(-c2ccco2)nn1)Nc1ccccc1,0,2%,4%[15.4 µM],-8%,-2%
COc1ccc(N2CCN(C(CNC(=O)c3ccc(C)cc3)c3ccc4c(c3)OCO4)CC2)cc1 (configuration not stated),x,x,x,x,5%
Brc1ccc(CNc2ccc3ncccc3c2)cc1,-2,8.9µM*,-2%,-15%,4%
CCn1c(SCC(O)c2ccccc2)nnc1-c1ccccc1 (configuration not stated),1,11µM*,8%,10%,-2%
COc1cc2c3nnc(-c4ccccc4)c-3cn(Cc3ccc(F)cc3)c2cc1OC,12,-26%,24%[15.4 µM],1%,u
CN/C=C1\C(=O)C(C)(C)Oc2ccc3ccc(=O)oc3c21,0,-21%,-3%,-8%,2%
CCN=C1NN=C(c2ccc(C)cc2)CS1,-2,2.2µM*,11%,-9%,-12%
CN(C)c1cc(Nc2ccc(O)cc2)c([N+](=O)[O-])c2nonc12,0,-4%,24%,-3%,1%
Cc1ccc(-n2c(C)nn(CCOc3ccccc3)c2=O)cc1,0,6.3µM*,-10%[15.4 µM],6%,2%
CCCCNc1ccc(/C=C2\C=Cc3ccccc32)cc1,x,6.3µM*,x,x,x
COc1cc2c3nnc(-c4ccc(F)cc4)c-3cn(Cc3cccc(F)c3)c2cc1OC,76*,6%,25%,0%,-2%
O=C(NCC1CCN(Cc2ccc(F)cc2)CC1)c1cc2ccc3cccnc3c2[nH]1,x,x,x,x,-15%
COc1ccccc1C(C)NCC(=O)c1c(C)[nH]c2ccccc12 (configuration not stated),x,0%,x,x,x
CCN(CC)S(=O)(=O)c1ccc(OC)c(NC(=O)CSCc2c(C)noc2C)c1,-1,-28%,18µM*,4%,6%
Clc1ccc(-c2nnc(N3CCOCC3)o2)cc1,0,4µM*,15%,1%,0%
Cc1ccc(/C=N/N2CCN(c3ccccn3)CC2)o1,1,10µM*,3%,5%,11%
COc1ccccc1-n1cc(C(=O)NCC(=O)N2CCN(c3ccccc3)CC2)c2ccccc2c1=O,1,13µM*,u,5%,1%
Cc1ccc(NC(=O)C2Cc3ccccc3C(=O)O2)cc1 (configuration not stated),-1,4µM*,5%[15.4 µM],-6%,-2%
COc1cccc(NC(=O)NC2CCCCCCC2)c1,-1,10µM*,-25%,-11%,-17%
O=C(Nc1ccccc1O)c1ccccc1O,0,-48%,11%,25µM*,5%
COC(=O)[C@H](CC(C)C)NC(=O)Cn1cnc(C(=O)Nc2ccc(C)c(C)c2)n1,0,11µM*,x,1%,5%
Cc1oc(-c2ccccc2Cl)nc1CSc1nc2ncccc2[nH]1,x,x,x,x,3%
COc1ccccc1C(=O)Nc1nnc(S(=O)(=O)N(C)c2ccc(Cl)cc2)s1,x,x,x,x,0%
O=C(CSc1ccccn1)Nc1ccc2c(c1)CCC2,0,10µM*,13%[15.4 µM],-6%,4%
Cc1ccc(S(=O)(=O)N2CCOCC2)cc1NC(=O)c1cc([N+](=O)[O-])ccc1N1CCOCC1,0,-21%,11µM*,7%,10%
